Compounds with a hit are over-represented: about 2.8% of the library has one in this group of screens.
CBFb-RUNX1 inh – CBF-beta/RUNX1 interaction disruption | Q01196+Q13951 | AlphaScreen CBFb-His/RUNX1-biotin binding, biochemical | Potency, µM (series often up to 59.8 µM), inactives show at the highest dose activity, negative = inhibition, hits mostly inhibitors | 230,000 tested, under 10 active; further: % of control where 0% means no effect
Target sequence (Q01196 whole entry, looked up): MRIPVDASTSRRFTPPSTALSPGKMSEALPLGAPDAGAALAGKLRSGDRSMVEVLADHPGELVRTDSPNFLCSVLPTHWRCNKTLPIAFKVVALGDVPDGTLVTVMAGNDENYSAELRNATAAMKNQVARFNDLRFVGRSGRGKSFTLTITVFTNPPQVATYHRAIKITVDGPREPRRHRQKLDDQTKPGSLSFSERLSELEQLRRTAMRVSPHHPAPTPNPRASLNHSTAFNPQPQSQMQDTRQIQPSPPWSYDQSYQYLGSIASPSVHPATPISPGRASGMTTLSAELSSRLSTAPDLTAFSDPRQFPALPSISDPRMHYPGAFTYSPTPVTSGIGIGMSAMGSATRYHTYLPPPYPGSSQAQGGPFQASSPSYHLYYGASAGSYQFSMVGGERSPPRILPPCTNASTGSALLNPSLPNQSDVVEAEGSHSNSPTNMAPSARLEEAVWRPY
Target sequence (Q13951 whole entry, looked up): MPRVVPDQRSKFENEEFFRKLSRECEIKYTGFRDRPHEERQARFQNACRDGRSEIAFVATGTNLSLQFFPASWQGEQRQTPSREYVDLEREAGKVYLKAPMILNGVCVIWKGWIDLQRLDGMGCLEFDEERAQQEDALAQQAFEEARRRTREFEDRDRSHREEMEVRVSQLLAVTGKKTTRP
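Interaction loss through any mechanism counts as activity. Pre-formed complex of His-CBF-beta and biotin-RUNX1 (30 nM apiece) is incubated with compound 15 min, then with 50 ng nickel and 50 ng streptavidin beads for 90 min before AlphaScreen detection.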
PTHR1 agonist – agonists of human PTHR1 parathyroid hormone receptor; AID 743266; HEK293 GP2 PTHR1 cells, GloSensor cAMP luminescence, 1 h; Q03431; actives 0.075% (n = 410,000); Potency, µM (highest dose often 115 µM), for the others: at the highest dose activation, most hits filed as activators; further: potency means the concentration at half of the fitted maximal effect; nearly all actives have a fitted effect of over 55% in size
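HEK-293-derived GP2 cells expressing PTHR1 and a GloSensor cAMP reporter, 3,000/well, plated overnight, given luciferin plus IBMX (each 0.5 mM as added) for 1 h at 37 °C, then compound for 1 h at 37 °C. Luminescence was read after 15 min at room temperature.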
a7 integrin act – activates integrin-mediated alleviation for muscular dystrophy. alpha7betagal myoblasts, beta-gal FDG fluorescence, 48 h. Potency, µM (top dose mostly 38.3 µM), for inactives: at the highest dose activation, most hits filed as activators. actives 0.064% (n = 350,000). AID 624291;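 further: potency means the concentration at half of the fitted maximal effect; 100% = response of the positive control SU9516; nearly all actives have a fitted effect of over 60% in size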
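alpha7betagal+/- myoblasts (passage 13, 250/well) treated 48 h at 37C with compounds at 1:260 dilution of DMSO stock. Lysed, then beta-galactosidase activity read as FDG fluorescence (ex 480/em 540) after 30 min, with pre-read for autofluorescence.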
D3 ag – activates the human D3 dopamine receptor; P35462; AID 652048; actives 0.58% (n = 410,000); max activation, %; D3R DiscoveRx beta-arrestin cells, luminescence, 90 min; in the data active means max activation above about 30%; further: 0% is about no effect
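Agonist-mode cell screen: cells plated at 1500/well and incubated overnight at 37 °C, then exposed to library compounds for 90 min at 37 °C. Detection reagent was added for 30–60 min at room temperature, and luminescence was read.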
MBNL1-CUG inh – MBNL1-poly(CUG) RNA binding inhibition | Potency, µM (highest dose often 57.5 µM), without a hit: at the top dose activity change, negative = inhibition, hits mostly inhibitors | TR-FRET MBNL1-His/biotin-(CUG)12 binding, 665/545 ratio | Q9NR56 | actives 0.036% (n = 280,000) | AID 2675; active means well fitted inhibition curve with a large enough effect in the signal ratio, with a control signal flat, not every such curve was filed as active; inconclusive means small, poorly fitted or top-dose-only effect, or effect the other way, or a change in a side signal; inactive means no such curve, though single readings can be large or run the other way; the % refers to the signal ratio; further: potency means the concentration at half of the fitted maximal effect; on the % scale 0 is the no-effect control and ±100 the full control effect
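Compound titration spanned 92 nM–58 uM against the MBNL1-His/biotin-(CUG)12 complex. After 60 min at room temperature with 5 nM streptavidin-XL665 and 0.055 ng/ul terbium anti-His, ratiometric 665/545 nm emission (Ex 340 nm) normalized to controls.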
D3 antag – blocks the human D3 dopamine receptor; D3R cells, DiscoveRx beta-arrestin luminescence, antagonist mode; hits give low values; P35462; max response, negative = inhibition, %; actives 2.5% (n = 360,000); in the data active means max response below about -50%; inconclusive means no clear call, values can overlap the other calls; further: on the % scale 0 is the no-effect control and ±100 the full control effect
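Cells plated overnight at 1500 cells/well, then exposed to library compounds with dopamine controls for 90 minutes at 37 degrees C. DiscoveRx reagent added for 30–60 minutes at room temperature; luminescence read, quantitative HTS format.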
* = called active by the depositor; i = inactive; ? = inconclusive; · = no result shown; [ ] = remark or other dose. Unless noted, the call rests on the fitted dose curve; in most records, active means well fitted curve in the direction sought with a large enough effect; inconclusive means small, poorly fitted or top-dose-only effect, or another doubt; inactive means no such curve, though single readings can be large; an effect the other way counts as inactive or inconclusive.

SMILES	CBFb-RUNX1 inh	PTHR1 agonist	a7 integrin act	D3 ag	MBNL1-CUG inh	D3 antag
COc1ccc(NC(=O)/C(C#N)=C/c2ccc(OCCN3CCOCC3)c(OC)c2)c(OC)c1	·	-19.0%	0.6%	12.6	5.0%	14.9
CC(C)C[C@H](CO)N(Cc1ccccc1)S(=O)(=O)N(Cc1ccccc1)[C@@H](CO)CC(C)C	·	-92.1%	-34.1%	58.7*	·	101.7
OCC[C@@H]1C[C@H](O)[C@@H](O)[C@]2(OCc3ccc(CO)cc32)O1	·	-9.2%	·	-14.5	·	-63.6*
Cn1c(Cn2c(=O)sc3ccccc32)nnc1SCC(=O)NCc1ccccc1	4.7%	-5.0%	?	-8.9	-16.6%	-63.2*
O=Cc1c(-c2ccc(Cl)cc2)oc2ccc(O)cc12	·	?	11.7%	-2.5	·	-1.2
Cc1ccc(C(=O)CN(CCC(=O)O)C(=O)c2ccncc2)cc1	·	i	-19.1%	31.4*	·	27.9
CN1CCCN(c2cc(-c3ccc4ccccc4c3)nc3ccnn23)CC1	·	i	·	-11.8	·	-66.8*
CCc1nc2ccc(C(=O)NC3CCN(Cc4ccccc4)CC3)cn2c1N(C)Cc1cccs1	·	-6.1%	·	-29.4	·	-77.2*
CC(C)C[C@@H](CSc1ccccc1)N1CCN(CCc2ccccc2)CCC1=O	·	-29.6%	-21.0%	-31.4	-12.7%	-56.2*
Cc1cccc(C(=O)Nc2nc3c(s2)CCCC3)c1	·	-18.8%	·	-23.0	·	·
O=C(O)c1ccc(-n2ncc(Cl)c(Cl)c2=O)cc1	·	-80.4%	-11.3%	-7.2	·	0.0
CC(Nc1ccc(-c2nc(-c3ccccn3)no2)cc1[N+](=O)[O-])c1ccccc1 (stereo not drawn)	·	i	·	1.1	·	·
CC1([N+](=O)[O-])COC2(CCCCC2)OC1	·	4.3%	-5.8%	82.7*	·	-50.3*
O=C(CSc1ncc(-c2ccc(F)cc2)[nH]1)N1CCCCC1	6.0%	i	12.6%	-1.2	-8.2%	-58.9*
Cc1cc(C)nc(S/C=C/C(=O)c2ccccc2F)n1	-3.2%	-89.4%	1.3%	-17.1	7.4%	-84.6*
CC(=O)Oc1ccc2oc(/C=C/N(C)C)c([N+](=O)[O-])c2c1	-18.1%	i	11.7%	-5.7	?	-80.1*
CCn1c(SCC(=O)N2CCCc3ccccc32)nnc1-c1cccs1	6.2%	-5.4%	-10.9%	5.0	0.3%	-68.0*
COc1ccc(-c2csc(Nc3cccc(C)n3)n2)cc1C	·	-13.5%	0.9%	41.5*	20.9%	9.0
O=C(CCN1CCCCCC1)Nc1cccc(Cl)c1	3.7%	-5.4%[57.5 µM]	9.7%	-28.3	-2.8%	-142.8*
Cc1ccccc1NC(=O)c1c(C)oc2ccc(O)c(CN3CCC(C)CC3)c12	·	i	·	1.7	·	·
COc1cc2c(cc1OC)C(COc1ccc(F)cc1)N(C(=O)c1cccc(F)c1)CC2 (stereo not drawn)	·	-9.3%	·	6.5	·	·
COc1ccc(S(=O)(=O)NC(C)C(=O)Nc2ccccc2)cc1Cl (stereo not drawn)	·	i	-18.2%	-0.5	0.4%	4.8
Cc1ccc(-n2nnc3c(=O)n(Cc4cc(C)ccc4C)cnc32)cc1	-0.5%	i	24.1%	-6.7	-7.6%	-67.9*
CCOC(=O)c1ccc(NC(=S)Nc2ccc(C)cc2)cc1	4.2%	i	-4.4%	1.3	4.1%	1.1
O=C(c1noc2c1CCCCC2)N1CCN(c2cccc(Cl)c2)CC1	·	-32.0%	·	-6.8	·	·
SMILES	CBFb-RUNX1 inh	PTHR1 agonist	a7 integrin act	D3 ag	MBNL1-CUG inh	D3 antag
COc1ccc([C@H]2CC(=O)C=C(c3ccc(OC)c(OC)c3)C2)cc1	·	-24.2%	18.8%	4.9	·	32.1
C=CCN(C)CC/C=C1\c2ccccc2CSc2ccccc21	-3.0%	-7.2%	-1.4%	-5.8	-9.7%	-73.4*
Cc1nc(N2CCOCC2)c2cc(-c3ccccc3)sc2n1	12.0%	-20.5%[57.5 µM]	22.0%	-10.4	35.3%	-57.0*
O=C(CN1CCCCC1)Nc1cccc(Br)c1	2.5%	i	0.0%	-15.8	-4.5%	-63.2*
O=C(Nc1ccc(F)c(Cl)c1)N1CCN2CCCCC2C1 (stereo not drawn)	·	i	·	-7.6	·	·
COc1ccc(Cl)cc1C(=O)NCC(c1ccco1)N(C)C (stereo not drawn)	·	i	20.6%	-16.1	-1.4%	-78.6*
O=C(Nc1cc(C2CC2)nn1-c1ccccc1)c1ccc(F)cc1	·	-10.7%	10.7%	-1.6	·	20.7
CC(C)(C)c1ccc(C(=O)NC2CCN(Cc3ccccc3)CC2)cc1	·	i	-56.3%	-8.4	5.0%	-118.3*
O=[N+]([O-])c1c(NCCCO)cc(Sc2nc3ccccc3s2)c2nonc12	-0.9%	0.5%	-65.2%	-67.3	?	-89.9*
Cc1nn(CC(C)C)c(Cl)c1C(=O)N(C)CC(=O)Nc1ccc(Cl)cc1	·	-21.0%	5.3%	-8.2	·	0.0
CC(C)Oc1ccc(CNC(=O)Cn2ccc3cc(S(=O)(=O)N4CCCC4)ccc32)cc1	·	i	-3.2%	1.2	1.6%	-4.4
CC(=O)c1sc(C(=O)O)c(-c2ccco2)c1-c1ccco1	-3.6%	-24.6%	-23.2%	3.6	?	6.6
Nc1cccc(C#Cc2ccc3c(=O)c4ccccc4oc3c2)c1	·	-17.4%	-23.0%	27.3	·	11.0
COc1cc(OC)nc(Nc2nc(C(N)CCc3ccccc3)cs2)n1 (stereo not drawn)	·	i	·	34.1*	·	7.0
CC1CCN(CC(=O)N2c3ccccc3CC2C)CC1 (stereo not drawn)	15.4%	i	-1.7%	-7.5	·	-25.5
CC(C)n1[nH]c2ccccc2c1=O	·	-13.0%	·	-16.2	·	-66.0*
O=C(NC1CCCC1)C(c1ccncc1)N(C(=O)Cc1cccs1)c1ccc(F)cc1 (stereo not drawn)	·	-19.1%	0.0%	38.4*	-6.1%	11.0
Nc1nc(O)c(N=Nc2ccc(S(N)(=O)=O)cc2)c(=O)[nH]1	·	-18.3%	8.4%	6.4	?	-15.1
Cc1ccc(CNC(=O)c2cc3c(s2)CS(=O)(=O)C3)cc1	·	i	-19.7%	-4.1	-2.6%	-7.1
Cc1cccc(OCCNC(=O)CCNS(=O)(=O)c2ccc3ccccc3c2)c1	·	-20.7%	-22.7%	6.5	·	5.4
COc1ccc(C(CNC(=O)CCNS(=O)(=O)c2ccc(Br)cc2)N2CCCC2)cc1 (stereo not drawn)	·	i	-10.7%	-34.1	·	-50.4*
